Data reported in ChEMBL document CHEMBL3988442, “University of Dundee, Small-Polar-MMV Screening Library” (2021).
In all, about 38,000 compounds went through this assay and about 1,200 (3.2%) showed an effect of 50% or more. The median lay at about -58%. The full list was thinned out, with strong results kept by preference.

system: Plasmodium falciparum; assay: Calibr Malaria Delayed Death Assay SOP; assay type: functional, organism-based; set-up: scale not given: in the data most compounds retested in dose-response had high values; settings: concentration 4.99e-06 (unit not given; other assays of the set use mol/L)

Structure (SMILES) | Percent Effect
Cc1nc(C(=O)N2CCN(S(C)(=O)=O)CC2)c(-c2ccccc2)s1 | -18.55%
NCC(CO)Cc1ccc(C(F)(F)F)cc1 (stereo unspecified) | -43.7%
COc1ccc(F)c(CN2CCCC(O)(CNC3CCCCC3)C2=O)c1 (stereo unspecified) | 69.02%
Cc1ccc(CN(CCCO)Cc2nc3ccccc3[nH]2)s1 | -85.6%
CN(C)CCOCc1cncc2c1CCN(C(=O)C1CCOCC1)C2.O=C(O)C(F)(F)F.O=C(O)C(F)(F)F | -70.85%
Cc1ccccc1-n1cc(-c2ccnc(NC(CO)C(C)C)n2)cn1 (stereo unspecified) | 25.15%
Cc1cc(CN2CCN(Cc3cc(C#N)ccc3F)CC2)no1 | -43.24%
Cc1ccc(CNC2CCN(CCc3ccncc3)CC2)s1 | -5.622%
Cc1ncc(CN2CCOCC2)c2cc(C(=O)c3ccc(Br)cc3)oc12.Cl | -6.646%
Cn1ccnc1CN1CCN(CC(O)c2ccc(F)c(F)c2)CC1 (stereo unspecified) | -68.2%
COCCC(=O)N1CC2(CCN(Cc3ccncc3)CC2)C1 | -37.67%
O=C(O)C(F)(F)F.O=C(O)C(F)(F)F.c1cncc(-c2ncnc3c2CCN(Cc2ccsc2)CC3)c1 | -128.4%
CCc1nc(CN(C)C2CCN(CCCOc3ccccc3)C2)no1 (stereo unspecified) | -2.481%
COc1ccc(CNC(C)c2cccc(Cl)c2)c(OC)c1OC (stereo unspecified) | 42.06%
N#Cc1cccc(OCCN2CCCC2C(=O)N2CCSCC2)c1 (stereo unspecified) | 50.57%
O=C(NCCc1c[nH]c2ccccc12)C1(n2cnnn2)CCCCC1 | -28.02%
CC(C)c1cc(Br)ccc1NC(=O)NC(C)(CO)CO | -72.51%
CN(C)[C@@H]1CCN(S(C)(=O)=O)[C@H]1Cc1ccccc1 | 16.37%
CO[C@H]1CNC[C@@H]1NC(=O)c1cc(C)nc2c(C)cc(C)cc12 | 73.93%
COc1ccc(C[C@H]2CN(C(=O)c3ccncc3)CC[C@@H]2OC)cc1.O=C(O)C(F)(F)F | -34.29%
CC(C)C1Nc2ccccc2C(=O)N1CC(=O)Nc1nc2c(s1)CCC2 (stereo unspecified) | 15.72%
Cc1ccc(OCCC(=O)N2CCCC(n3nc(C)nc3C)C2)cc1 (stereo unspecified) | 0.003662%
CNC(=O)CC1CC2(CCNCC2)c2cc(F)ccc21 (stereo unspecified) | -118.7%

Structure (SMILES) | Percent Effect
Cc1nc(N2CCN(C(=O)NCc3cscn3)CC2)sc1C | -173%
CCN1CC2(CC1=O)CN(C(=O)c1ccoc1)CCN(C(=O)N(C)C)C2 (stereo unspecified) | -39.9%
OCCN1CCN(Cc2coc(-c3cccc(F)c3)n2)CC1 | -200.4%
O=C(O)C(F)(F)F.O=C(c1cocn1)N1C[C@H]2CCC[C@@]2(COc2ccccn2)C1 | 50.75%
CN(Cc1noc2c1CCCC2)C(=O)Nc1cncc(F)c1 | -40.24%
COc1cccc(CNc2nnc(C(C)(C)C)o2)c1OC | -115.2%
O=S(=O)(c1cc(F)ccc1F)N1CCCC1c1ccco1 (stereo unspecified) | -139.7%
Cc1ccc(C)c(OCCN(C)C(=O)CCc2cn[nH]c2)c1 | -90.4%
O=C(NCCc1ccncc1)c1cccc(S(=O)(=O)NC2CCOC2)c1 (stereo unspecified) | -7.029%
CC(C)n1cnnc1CN(C)C(=O)Cn1ccc2ccccc2c1=O | -90.48%
O=C(O)C(F)(F)F.c1cnc(NC2COC3(CCN(Cc4cccs4)CC3)C2)nc1 (stereo unspecified) | -52.55%
CC(c1cccc(O)c1)N(C)S(=O)(=O)c1cccnc1 (stereo unspecified) | 70.34%
Cc1ccc(NC(=O)CN2CCOCC2)c(F)c1 | -28.6%
Cc1cnn(Cc2ccc(NC(=O)N3CCCC3)cc2)c1 | -108.6%
CCc1ccccc1OCCN(C)C(=O)CCN1CCCCO1 | 2.137%
Cc1cnc(C(=O)N2CCOCC2C)cn1 (stereo unspecified) | -104.7%
CNS(=O)(=O)c1cccc(C(C)NCc2ccc(C)o2)c1 (stereo unspecified) | 21.13%
CCCNC(=O)CCNC(=O)c1sc2ccc(F)cc2c1C | -59.54%
CN1CCN(CCCOc2ccccc2CN2C[C@H]3CC[C@H]2C3)CC1 | 15.78%
Cc1ccccc1CN1CC[C@H]2C[C@H](C(=O)N(C)C)O[C@H]2C1.O=C(O)C(F)(F)F | -65.63%
CSCCC(=O)N1CCCC1c1nnc2n1CCCCC2 (stereo unspecified) | -119.3%
Cn1cc(CN2CCC3(CC2)CC(Nc2nccs2)CO3)cn1.O=C(O)C(F)(F)F (stereo unspecified) | -11.64%
COc1ccc(-c2ccc(C3CNCCO3)nc2)cc1.Cl (stereo unspecified) | 63.33%

Structure (SMILES) | Percent Effect
I.c1cc2c(cc1C1(CNC3=NCCN3)CCCC1)OCCO2 | 80.88%
COC[C@@]12CCO[C@@H]1CCN(C(=O)Cc1ccc(C)cc1)C2 | -64.19%
CC1c2cccn2CCN1C(=O)CCc1nc(-c2ccccc2)no1 (stereo unspecified) | -13.83%
CCS(=O)(=O)N1CCc2c(CN3CCOCC3)cncc2C1.Cl.Cl | -14.39%
Cc1ccc(CN2Cc3nccn3CC(Cn3cncn3)C2)s1.O=C(O)C(F)(F)F (stereo unspecified) | -180.8%
CCC1CN(Cc2c(O)ccc3oc4c(c23)CCCC4)CCO1 (stereo unspecified) | 59.59%
CN1CCOC(CNCc2cccc(OCC(F)(F)F)c2)C1 (stereo unspecified) | 11.83%
Cc1nc(CCC(=O)NCC(N)=O)cc(C2CCNCC2)n1 | -86.52%
O=C1CC(c2ccncc2)c2c(c(C(=O)O)cn2-c2ccccc2)N1 (stereo unspecified) | -138.8%
CC(C)N(CC1CCCN(CC(N)=O)C1)C(=O)OC(C)(C)C (stereo unspecified) | -15.39%
COCCNC(=O)C1CN(C(N)=O)Cc2ccnn2C1 (stereo unspecified) | -83.21%
Fc1cccc(OC2CCN(CCn3cc4ccccc4n3)CC2)c1 | -79.08%
CC(=O)NCCCNCc1ccc(Cl)c2cccnc12 | -40.58%
CSCCCN1CCN(c2ccc(Cl)cn2)CC1 | 28.74%
CC(=O)Nc1ccc(CNCC(O)c2ccc(C)cc2)cc1 (stereo unspecified) | -93.75%
O=c1c(NCc2ccccn2)c(NCC(O)CN2CCOCC2)c1=O (stereo unspecified) | -115.3%
O=C(O)C(F)(F)F.c1cncc(N2CCCC3(CCN(CC4CCCO4)CC3)C2)c1 (stereo unspecified) | 46.34%
CN(C)CCN1CCN(Cc2cccc(C#N)c2)Cc2cccnc21.O=C(O)C(F)(F)F.O=C(O)C(F)(F)F.O=C(O)C(F)(F)F | 65.04%
COc1ccc(-c2cn3c(n2)CO[C@@H](CNCc2nccn2C)C3)cc1 | 20.49%
CCN1C[C@H]2[C@@H](C1)N(S(=O)(=O)c1ccccc1F)CC[C@H]2OC.O=C(O)C(F)(F)F | 45.85%
CN(C)CCN1C[C@@H]2CN(S(=O)(=O)c3ccccc3)C[C@@H]2C1=O.O=C(O)C(F)(F)F | -103%
Cc1nnsc1C(=O)NCc1cccnc1N(C)Cc1ccccc1 | -61.52%
N[C@H]1CC[C@@H](Nc2nccc(CCC(F)(F)F)n2)CC1 | 50.03%

Structure (SMILES) | Percent Effect
O=C(O)C(F)(F)F.c1ccc(NC[C@@H]2CCC[C@@H]3CN(Cc4cc[nH]n4)C[C@@H]32)nc1 | -36.14%
CCCn1nnc(NCc2ccc(-c3ccc(Br)cc3)o2)n1 | -170.9%
CCn1cnnc1CNC(=O)NC(C)c1ccc(Cl)s1 (stereo unspecified) | -29.19%
CCc1nnnn1Cc1csc(N(C)C(C)=O)n1 | -54.02%
Cc1cc(C[C@@H]2CCC[C@H]2NCc2ccccc2C)on1.O=C(O)CC(O)(CC(=O)O)C(=O)O | 63.44%
Cc1cccc(C2CCCN2S(=O)(=O)N(C)C)n1 (stereo unspecified) | -47.51%
O=C(O)C(F)(F)F.c1cnc(N2C[C@@H]3COC[C@]3(COCC3CCCC3)C2)nc1 | -62.66%
O=C(C1CCC1)N1C(CN2CCOCC2)[C@]2(O)CC[C@H]1CC2 (stereo partly specified) | -122.6%
C=C/C=c1\c(=C/C)oc2c(NCc3ccccc3)ncnc12 | -45.75%
O=C(C1CCOCC1)N1C[C@H]2CCC[C@@]2(COc2cccnc2)C1.O=C(O)C(F)(F)F | -16.46%
c1ccc(-c2cc(CN3C[C@H]4CC[C@H]3C4)on2)cc1 | 2.742%
CCN(CC1CN(Cc2ncc(C)o2)CCO1)c1cccnn1 (stereo unspecified) | -35.01%
OC1(CNCc2ccc(F)c(C(F)(F)F)c2)CCOC1 (stereo unspecified) | -5.548%
C=Cc1cccc(CN2C[C@@H](CN(C)CC)[C@@H](CO)C2)c1 | 87.24%
Cc1ccc(CN2CCC3(CCN(Cc4ccncc4)CC3)CC2)cc1 | 77.61%
CN(Cc1ccccc1)C(=O)CCNS(=O)(=O)c1cccnc1 | -47.09%
CC(C)[C@@H]1CN(CCOc2ccccc2)C[C@H]1NS(=O)(=O)N(C)C | 40.07%
Cc1[nH]c2ccc(CNC3CCN(Cc4ccccn4)CC3)cc2c1C | 93.27%
O=C(Cn1ccc2c(Cl)cccc21)N1CCCC1 | -3.751%
Cl.O=C(C1CC1)N1CCc2ccccc2C12CCNCC2 | -61.72%
Cn1ccnc1CN1CCC(c2ccnc(-c3cccc(O)c3)c2)C1 (stereo unspecified) | 27.57%
CC(C)c1nnc(CN(C)Cc2ccccc2-c2ccccc2)o1 | -137.8%
